Each structure is given as a SMILES string. Records with an inconclusive call do not appear. The source made the active and inactive calls.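 Rule for the calls, unless noted: active = inhibition above 50%, about 3 SD of the validation set; inactive = the rest.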

Results on five compounds are retold here after PubChem BioAssay.

Experiment [1] in a line: yeast TOR pathway RPL19A-GFP modulators, primary screen, cell-based, S. cerevisiae, multiplex flow cytometry (AID 1862; in the data active = percent of DMSO control GFP below about 86%;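 note: lower values mimic rapamycin by blocking the RPL19A rise seen in DMSO cells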). Conditions: S. cerevisiae RPL19A-GFP strain, flow cytometry fluorescence, 3 h; at 10 µM; stronger effect = lower value.
The nature of experiment [2]: modulators of MEP2-GFP levels in yeast, primary screen, S. cerevisiae, multiplex flow cytometry (AID 1867;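 active = GFP response, as percent of the DMSO control, above the screen-wide mean plus 3 SD, about 139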;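 note: median GFP channel fluorescence of barcode-gated MEP2-GFP cells measured by flow cytometry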). Conditions: S. cerevisiae MEP2-GFP strain, 3 h, at 10 µM, stronger effect = higher value, 100% means same as DMSO wells.
Experiment [3] in a line: modulators of CIT2-GFP expression in yeast, primary screen, S. cerevisiae, GFP fusion, multiplex flow cytometry (AID 1870;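 active = percent response above a set limit, the screen-wide mean plus 3 SD, cut at about 130% in these data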;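 note: barcoded CIT2-GFP strain pooled with four other GFP strains with rapamycin as positive control; median GFP fluorescence per well over plate mean of DMSO wells so 100% = DMSO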). The following applies: 3 h, at 10 µM, stronger effect = higher value. For orientation: A flow cytometer gives signals particle by particle.
Experiment [4] in a line: modulators of LAP4-GFP expression in yeast, primary screen, S. cerevisiae, multiplex flow cytometry (AID 1873;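 active = GFP signal, as percent of the solvent control, above the screen mean plus 3 SD, about 149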). Conditions: 3 h, at 10 µM, stronger effect = higher value.
Experiment [5] in a line: modulators of AGP1-GFP expression in yeast TOR pathway, primary screen, cell-based, multiplex flow cytometry, S. cerevisiae (AID 1887;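 active = GFP signal above the screen-wide mean plus 3 SD, that is over about 124.5% of the solvent control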;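 note: AGP1-GFP fusion strain of S. cerevisiae within a five-strain barcoded multiplex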). The following applies: 3 h, at 10 µM, stronger effect = higher value.
Experiment [6] is described as follows: inhibitors of CD8+ T cell-vesicle binding, pilot screen, LFA-1/ICAM-1 modulator project, MLPCN validation set, flow cytometry (AID 2523;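 active = response below a set limit, under 55% cells CD8-positive and vesicle-bound, and CD8 cells' 90th-percentile brightness under 279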;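 for vesicle binding response: mean PE anti-B7-1 fluorescence of CD8+ cells relative to row control; 100% = QL9-loaded vesicles with DMSO vehicle in the same plate row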). The following applies: 2C mouse CD8+ T cells, at 7 µM, stronger effect = lower value; double positive events: measured here: CD8+/vesicle+ event percentage.
Experiment [7] deals with Integrin beta-1 (Homo sapiens) + Integrin alpha-4 (Homo sapiens) (UniProt P13612+P05556). Briefly: inhibition of HUTS-21 binding to VLA-4, pilot screen, VLA-4 allosteric modulator project, U937 cells, HUTS-21 mAb, flow cytometry, validation set (AID 2674).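 Note: antibody binding induced by the VLA-4 ligand LDV present at three times its Kd; 0% = LDV ligand with antibody and no compound and 100% = antibody without LDV.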 Conditions: HUTS-21 LIBS mAb binding, at 6.7 µM, stronger effect = higher value, binding induced by LDV ligand.
Experiment [8] is described as follows: superoxide lowering in aged yeast cells, pilot screen, validation compound set (AID 2706;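 active = superoxide response below 65% of plate, a cut near 3 SD across the whole screen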;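 note: yeast exposed to compound for one week at 30 degrees C before staining; 100% = mean of all compound wells on the same plate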). The following applies: S. cerevisiae aging, superoxide DHE fluorescence; at 10 µM; stronger effect = lower value.
The target of experiment [9] is Beta-adrenergic receptor kinase 1 (Homo sapiens) (UniProt P25098). As to the kind of experiment: GRK2 binders displacing RNA aptamer, biochemical, validation, human GRK2, bead flow cytometry (AID 488806;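 active = aptamer binding inhibition above 30%, about 3 SD of noise from non-fluorescent compounds; inactive = inhibition at or below 30%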). The following applies: bead-bound GRK2, FAM-aptamer displacement, at 10 µM, stronger effect = higher value.
Experiment [10] deals with Beta-2 adrenergic receptor (Homo sapiens) (UniProt P07550). As to the kind of experiment: beta2AR agonists driving receptor internalization, pilot screen, cell-based, FAP fluorogen, flow cytometry, validation set (AID 504459;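 active = percent response above 42, roughly 3 SD of non-fluorescent test compounds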;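 note: agonist-driven loss of surface beta2AR via internalization measured by FAP dye flow cytometry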). The following applies: Am2.2-beta2AR cells, FAP surface receptor flow cytometry; at 10 µM; stronger effect = higher value.
In experiment [11] the target is AP-2 complex subunit beta (Homo sapiens) (UniProt P63010). Briefly: inhibitors of arrestin peptide binding to AP2, pilot screen, biochemical, validation set, GST-AP2 beads, flow cytometry (AID 504541;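 active = inhibition above 54%, about 3 SD of non-fluorescent compounds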;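 note: AP2 carries R879A mutation and is captured from E. coli lysate; bead-bound FITC arrestin peptide fluorescence measuring arrestin peptide binding to AP2; 0% = DMSO wells and 100% = excess unlabeled arrestin peptide control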). Conditions: FITC arrestin peptide, at 10 µM, stronger effect = higher value, AP2 beta2 appendage fragment, R879A mutant.
The nature of experiment [12]: yeast V-ATPase proton transport modulators, S. cerevisiae, pHLuorin, HTS validation (AID 504600; in the data active = response above about 15%;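 note: plate controls were DMSO for no effect and reference compound for full effect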). The following applies: S. cerevisiae pHLuorin cytosolic pH, at 10 µM, stronger effect = higher value.
Experiment [13] concerns anti-desmoglein-3 scFv antibody binding to human DSG3. As to the kind of experiment: inhibitors of anti-DSG3 scFv binding to DSG3, pilot screen, biochemical, validation compound set, bead-based, flow cytometry (AID 588368;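 active = binding below the plate cutoff, the plate median minus 3 SD, with a reading above zero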;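 note: signal is the median channel fluorescence of bead-bound GFP antibody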). The following applies: Protein G beads, DSG3-Fc, scFv-GFP binding, at 10 µM, stronger effect = lower value.
Experiment [14] can be described thus: inhibitors of fungal efflux pumps CDR1, CDR2, MDR1, pilot screen, validation compound set, multiplex, phenotypic (AID 588506;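 active = efflux inhibition above 0.42, the validation set average plus 4 SD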;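 note: Nile Red retained in cells so higher fluorescence means more efflux inhibition; 0 = negative control wells and 1 = enniatin B 25 µM full block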). Conditions: S. cerevisiae pump-expressing triplex, Nile Red efflux flow cytometry; at 10 µM; stronger effect = higher value; the pumps come from Candida albicans.
For experiment [15], the target named is ATP-binding cassette sub-family B member 6 (Homo sapiens) (UniProt Q9NP58). As to the kind of experiment: ABCB6 transporter inhibitors, pilot screen, K562-ABCB6 cells, flow cytometry, validation set (AID 588550;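 active = inhibition above the screen-wide mean plus 3 SD, about 51%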;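 note: 0% = DMSO wells and 100% = benzethonium chloride 70 µM positive control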). The following applies: K562-ABCB6 porphyrin accumulation, 1 h, at 10 µM, stronger effect = higher value.
Experiment [16] can be described thus: promoters of myeloid differentiation in arrested cells, primary screen, cell-based, GFP/MAC1 double positive, flow cytometry, validation set (AID 588685;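 active = differentiation response of at least 50%, scaled between solvent and reference control, from cells with both markers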;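 note: compound exposure lasts four days before antibody staining and flow analysis; 0% = DMSO wells and 100% = 5 µM fulvestrant positive control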). Conditions: ER-HoxA9 marrow cells, stronger effect = higher value, normalized: vehicle 0, fulvestrant 100.

Chain of ATP-binding cassette sub-family B member 6 (Homo sapiens) (Q9NP58 whole entry, looked up): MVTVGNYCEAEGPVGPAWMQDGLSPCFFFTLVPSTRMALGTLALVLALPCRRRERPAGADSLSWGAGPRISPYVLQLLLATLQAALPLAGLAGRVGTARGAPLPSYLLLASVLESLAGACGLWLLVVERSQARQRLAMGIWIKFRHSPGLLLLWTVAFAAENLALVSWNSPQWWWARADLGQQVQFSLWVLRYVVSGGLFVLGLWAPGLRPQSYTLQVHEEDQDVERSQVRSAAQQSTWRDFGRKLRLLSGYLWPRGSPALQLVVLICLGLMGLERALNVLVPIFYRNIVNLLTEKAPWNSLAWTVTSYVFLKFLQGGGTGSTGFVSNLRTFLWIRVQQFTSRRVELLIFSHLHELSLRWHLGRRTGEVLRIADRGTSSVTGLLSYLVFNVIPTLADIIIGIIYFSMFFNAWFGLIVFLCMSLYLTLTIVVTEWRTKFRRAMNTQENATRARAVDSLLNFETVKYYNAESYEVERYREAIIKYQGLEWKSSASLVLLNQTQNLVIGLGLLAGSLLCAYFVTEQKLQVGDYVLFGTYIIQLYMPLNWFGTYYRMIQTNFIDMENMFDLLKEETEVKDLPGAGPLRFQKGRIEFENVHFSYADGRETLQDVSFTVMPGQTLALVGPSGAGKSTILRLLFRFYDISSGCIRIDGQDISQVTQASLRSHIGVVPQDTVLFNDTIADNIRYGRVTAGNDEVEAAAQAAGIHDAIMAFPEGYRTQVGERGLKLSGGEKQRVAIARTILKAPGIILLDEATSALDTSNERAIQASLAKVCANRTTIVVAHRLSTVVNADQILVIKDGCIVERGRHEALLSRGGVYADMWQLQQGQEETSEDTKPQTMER
Chain of AP-2 complex subunit beta (Homo sapiens) (P63010 whole entry, looked up, the tested form may be a part, one chain of several): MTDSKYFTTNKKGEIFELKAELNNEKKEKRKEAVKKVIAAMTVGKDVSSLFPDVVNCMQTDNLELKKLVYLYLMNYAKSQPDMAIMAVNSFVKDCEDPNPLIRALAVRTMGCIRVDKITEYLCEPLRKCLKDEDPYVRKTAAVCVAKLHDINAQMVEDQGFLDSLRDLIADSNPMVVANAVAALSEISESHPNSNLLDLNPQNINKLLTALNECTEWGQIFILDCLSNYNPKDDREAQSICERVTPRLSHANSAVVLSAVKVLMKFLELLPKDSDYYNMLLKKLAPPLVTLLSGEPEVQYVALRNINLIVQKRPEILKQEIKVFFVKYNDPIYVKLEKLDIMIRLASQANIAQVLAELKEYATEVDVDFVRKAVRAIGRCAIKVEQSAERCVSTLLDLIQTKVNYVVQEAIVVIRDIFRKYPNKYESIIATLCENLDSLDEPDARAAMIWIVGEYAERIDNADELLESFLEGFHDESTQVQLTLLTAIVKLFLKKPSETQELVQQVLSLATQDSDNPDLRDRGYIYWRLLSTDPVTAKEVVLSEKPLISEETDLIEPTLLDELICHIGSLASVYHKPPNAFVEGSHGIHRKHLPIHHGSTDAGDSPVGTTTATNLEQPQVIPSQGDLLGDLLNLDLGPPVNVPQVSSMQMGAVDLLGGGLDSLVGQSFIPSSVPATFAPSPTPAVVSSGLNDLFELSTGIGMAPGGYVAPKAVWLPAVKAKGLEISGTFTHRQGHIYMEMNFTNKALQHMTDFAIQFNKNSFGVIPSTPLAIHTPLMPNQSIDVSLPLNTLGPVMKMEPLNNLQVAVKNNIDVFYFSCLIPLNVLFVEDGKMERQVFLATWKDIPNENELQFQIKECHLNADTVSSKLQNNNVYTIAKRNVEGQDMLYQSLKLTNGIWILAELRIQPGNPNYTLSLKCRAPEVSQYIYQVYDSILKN
Chain of Beta-2 adrenergic receptor (Homo sapiens) (P07550 whole entry, looked up): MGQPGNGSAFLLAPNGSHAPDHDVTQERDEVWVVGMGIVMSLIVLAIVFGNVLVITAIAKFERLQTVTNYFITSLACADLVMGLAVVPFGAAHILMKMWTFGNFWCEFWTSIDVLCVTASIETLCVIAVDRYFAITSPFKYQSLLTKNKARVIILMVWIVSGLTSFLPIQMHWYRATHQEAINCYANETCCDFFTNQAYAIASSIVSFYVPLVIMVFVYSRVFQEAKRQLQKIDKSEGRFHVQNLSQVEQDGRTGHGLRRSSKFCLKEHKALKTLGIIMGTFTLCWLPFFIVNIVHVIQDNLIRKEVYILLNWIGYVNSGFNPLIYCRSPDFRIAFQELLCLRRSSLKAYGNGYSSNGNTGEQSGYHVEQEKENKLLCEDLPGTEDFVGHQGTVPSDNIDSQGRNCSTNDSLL
Chain of Integrin beta-1 (Homo sapiens) + Integrin alpha-4 (Homo sapiens) (P05556 whole entry, looked up): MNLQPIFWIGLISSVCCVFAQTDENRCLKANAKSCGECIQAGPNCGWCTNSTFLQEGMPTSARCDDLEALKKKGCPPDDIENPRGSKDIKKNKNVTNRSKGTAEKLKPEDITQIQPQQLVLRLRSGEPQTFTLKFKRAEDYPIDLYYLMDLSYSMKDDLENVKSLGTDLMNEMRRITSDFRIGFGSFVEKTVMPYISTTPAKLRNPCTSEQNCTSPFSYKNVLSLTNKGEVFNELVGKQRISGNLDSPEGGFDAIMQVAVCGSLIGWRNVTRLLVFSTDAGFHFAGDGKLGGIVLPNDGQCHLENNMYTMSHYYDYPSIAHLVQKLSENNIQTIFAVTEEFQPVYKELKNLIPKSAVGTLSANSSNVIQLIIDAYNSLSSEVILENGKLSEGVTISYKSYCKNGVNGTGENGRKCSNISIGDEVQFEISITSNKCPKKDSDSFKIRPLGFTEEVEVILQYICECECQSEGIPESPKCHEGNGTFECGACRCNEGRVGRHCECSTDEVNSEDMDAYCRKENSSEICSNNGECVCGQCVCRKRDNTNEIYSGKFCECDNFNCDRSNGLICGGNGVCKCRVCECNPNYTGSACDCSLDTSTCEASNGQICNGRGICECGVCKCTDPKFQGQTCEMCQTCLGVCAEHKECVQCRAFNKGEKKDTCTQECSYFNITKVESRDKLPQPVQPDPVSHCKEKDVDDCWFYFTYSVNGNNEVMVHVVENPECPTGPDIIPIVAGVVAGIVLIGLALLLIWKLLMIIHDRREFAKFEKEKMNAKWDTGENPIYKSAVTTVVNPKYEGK
Chain of Integrin beta-1 (Homo sapiens) + Integrin alpha-4 (Homo sapiens) (P13612 whole entry, looked up): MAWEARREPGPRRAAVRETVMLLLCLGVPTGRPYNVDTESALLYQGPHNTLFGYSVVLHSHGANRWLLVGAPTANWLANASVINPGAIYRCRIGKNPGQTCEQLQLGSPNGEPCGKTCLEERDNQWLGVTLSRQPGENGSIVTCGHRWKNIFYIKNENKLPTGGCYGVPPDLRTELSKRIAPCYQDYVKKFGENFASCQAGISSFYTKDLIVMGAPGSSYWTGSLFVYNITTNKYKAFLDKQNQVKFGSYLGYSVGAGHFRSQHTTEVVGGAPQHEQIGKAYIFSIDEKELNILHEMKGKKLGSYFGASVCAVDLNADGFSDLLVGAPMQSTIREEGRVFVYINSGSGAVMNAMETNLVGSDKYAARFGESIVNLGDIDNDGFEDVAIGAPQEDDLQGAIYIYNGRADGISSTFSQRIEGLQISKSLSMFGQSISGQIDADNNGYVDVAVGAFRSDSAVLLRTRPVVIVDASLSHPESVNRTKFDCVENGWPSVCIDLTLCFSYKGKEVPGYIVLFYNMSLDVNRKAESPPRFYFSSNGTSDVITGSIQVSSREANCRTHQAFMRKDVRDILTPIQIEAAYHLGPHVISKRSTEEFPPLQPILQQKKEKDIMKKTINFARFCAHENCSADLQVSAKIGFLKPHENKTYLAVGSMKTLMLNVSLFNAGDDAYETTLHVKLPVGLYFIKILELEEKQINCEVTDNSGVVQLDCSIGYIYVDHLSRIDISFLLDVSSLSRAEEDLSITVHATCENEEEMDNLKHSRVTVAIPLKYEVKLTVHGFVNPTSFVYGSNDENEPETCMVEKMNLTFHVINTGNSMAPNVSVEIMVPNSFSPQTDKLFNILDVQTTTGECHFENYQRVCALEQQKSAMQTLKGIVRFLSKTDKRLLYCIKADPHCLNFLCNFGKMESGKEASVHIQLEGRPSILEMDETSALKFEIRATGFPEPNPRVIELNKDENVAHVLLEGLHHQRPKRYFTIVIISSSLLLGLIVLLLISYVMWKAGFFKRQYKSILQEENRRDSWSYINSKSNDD
Chain of Beta-adrenergic receptor kinase 1 (Homo sapiens) (P25098 whole entry, looked up): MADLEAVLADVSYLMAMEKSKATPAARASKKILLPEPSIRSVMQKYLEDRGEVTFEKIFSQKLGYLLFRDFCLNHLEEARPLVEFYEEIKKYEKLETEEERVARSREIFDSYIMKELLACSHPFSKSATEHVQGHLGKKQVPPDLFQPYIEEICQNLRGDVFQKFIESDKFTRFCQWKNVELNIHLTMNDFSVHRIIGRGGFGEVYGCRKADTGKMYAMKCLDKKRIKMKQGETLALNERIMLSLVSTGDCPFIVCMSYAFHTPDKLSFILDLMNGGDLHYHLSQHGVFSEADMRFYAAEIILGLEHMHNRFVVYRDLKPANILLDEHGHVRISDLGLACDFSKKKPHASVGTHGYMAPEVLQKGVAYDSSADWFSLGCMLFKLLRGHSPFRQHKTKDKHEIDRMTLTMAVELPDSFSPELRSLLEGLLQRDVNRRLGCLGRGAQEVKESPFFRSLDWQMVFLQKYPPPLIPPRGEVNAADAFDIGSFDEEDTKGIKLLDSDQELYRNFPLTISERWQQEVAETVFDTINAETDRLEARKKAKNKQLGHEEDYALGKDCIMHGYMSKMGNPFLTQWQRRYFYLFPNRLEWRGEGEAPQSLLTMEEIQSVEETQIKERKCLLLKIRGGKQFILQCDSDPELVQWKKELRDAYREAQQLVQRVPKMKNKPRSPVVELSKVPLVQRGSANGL

The term inhibition denotes the change of the read-out against control, counted positive when it falls. On to `COc1cc2c(cc1OC)CN(C(=O)c1ccc(S(=O)(=O)N(C)c3ccccc3)cc1)CC2`, for which, in [1], the percent of DMSO control GFP is 95.9% (inactive). In addition, the GFP response vs DMSO in experiment [2] is 101% (inactive); in experiment [4] it was 115% (inactive). Besides, in [3], the percent response of DMSO control was 99.6% (inactive). Besides, in experiment [5], the GFP response, % of DMSO was 111% (inactive). For the same compound, in [6], the double positive events is 73.5%. In addition, in experiment [6], the vesicle binding response is 605% (inactive). Also, the inhibition is 5.69% (inactive) in experiment [7], -6.13% (inactive) in experiment [11] and 5% (inactive) in experiment [15]. The superoxide response (% of plate) in [8] is 57.5% (active). For the same compound, the aptamer binding inhibition in experiment [9] was 1% (inactive). In addition, the response is -14.1% (inactive) in [10] and 1.25% (inactive) in experiment [12]. Further, the binding (% of control) in [13] is 96.2% (inactive). For the same compound, the efflux inhibition (fraction of control) in [14] was 0 (inactive). The differentiation response in [16] is 1.91% (inactive).
Turning to `Cc1ccc2c(c1)C(CCN)C(=O)N2Cc1ccccc1` (stereo not given), the percent of DMSO control GFP in experiment [1] is 102% (inactive). The GFP response vs DMSO in [2] was 104% (inactive); in experiment [4], 96% (inactive). Further, the percent response of DMSO control in experiment [3] is 109% (inactive). In experiment [5], the GFP response, % of DMSO is 101% (inactive). The double positive events in [6] amounted to 66.6%. The vesicle binding response in experiment [6] is 234% (inactive). The inhibition was -6.68% (inactive) in experiment [7], 8.79% (inactive) in [11] and 1% (inactive) in [15]. Moreover, the superoxide response (% of plate) in experiment [8] was 106% (inactive). Besides, the aptamer binding inhibition in experiment [9] was -4% (inactive). Moreover, the response is -2.03% (inactive) in experiment [10] and 0.57% (inactive) in experiment [12]. The binding (% of control) in experiment [13] was 94.5% (inactive). The efflux inhibition (fraction of control) in [14] is -0.14 (inactive). Moreover, the differentiation response in experiment [16] was -2.69% (inactive).
Turning to `COc1ccc(C2=C(CN(C)C)C(c3ccccc3)c3ccccc3O2)cc1` (stereo not given), the percent of DMSO control GFP in experiment [1] is 102% (inactive). The GFP response vs DMSO in experiment [2] was 105% (inactive); in experiment [4] it was 92% (inactive). Also, the percent response of DMSO control in [3] is 96.6% (inactive). The GFP response, % of DMSO in experiment [5] was 99.7% (inactive). The compound also had a double positive events in experiment [6] of 61.4%. In experiment [6], the vesicle binding response is 6270% (inactive). The inhibition in experiment [7] is 3.7% (inactive); in experiment [11] it was 12.1% (inactive); in experiment [15], 7% (inactive). For the same compound, the superoxide response (% of plate) in experiment [8] is 102% (inactive). Moreover, the aptamer binding inhibition in [9] was -2% (inactive). For the same compound, the response in [10] is 10.4% (inactive); in experiment [12], -5.6% (inactive). The binding (% of control) in [13] is 104% (inactive). The efflux inhibition (fraction of control) in experiment [14] is -0.14 (inactive). Further, the differentiation response in experiment [16] was 0.24% (inactive).
Regarding `O=C(O)C1CSC(c2ccco2)N1` (stereo not given), in experiment [1], the percent of DMSO control GFP was 102% (inactive). Further, the GFP response vs DMSO in [2] was 103% (inactive); in experiment [4] it was 120% (inactive). The percent response of DMSO control in experiment [3] is 102% (inactive). Also, in experiment [5], the GFP response, % of DMSO was 124% (inactive). The double positive events in experiment [6] is 60.6%. In experiment [6], the vesicle binding response is 168% (inactive). In addition, the inhibition is -19% (inactive) in experiment [7], 10% (inactive) in experiment [11] and 2% (inactive) in [15]. Moreover, the superoxide response (% of plate) in experiment [8] was 100% (inactive). Moreover, the aptamer binding inhibition in experiment [9] was 33% (active). Besides, the response was -18.6% (inactive) in experiment [10] and -1.58% (inactive) in [12]. In addition, the binding (% of control) in [13] was 99.5% (inactive). The efflux inhibition (fraction of control) in experiment [14] was 0.04 (inactive). In addition, the differentiation response in experiment [16] is -2.03% (inactive).
`Cc1cccc(C(=O)c2cccc(C)c2)c1`: the percent of DMSO control GFP in [1] was 105% (inactive). In addition, the GFP response vs DMSO in [2] is 103% (inactive); in experiment [4] it was 105% (inactive). The percent response of DMSO control in experiment [3] was 109% (inactive). Further, the GFP response, % of DMSO in experiment [5] is 105% (inactive). Moreover, the double positive events in experiment [6] is 56%. Besides, in [6], the vesicle binding response is 45.4% (inactive). Moreover, the inhibition is 12% (inactive) in experiment [7], -6.55% (inactive) in experiment [11] and 1% (inactive) in experiment [15]. The superoxide response (% of plate) in experiment [8] is 104% (inactive). In experiment [9], the aptamer binding inhibition was 0% (inactive). The response in experiment [10] was -8.97% (inactive); in [12], 1.1% (inactive). Further, the binding (% of control) in [13] is 98.7% (inactive). In addition, in experiment [14], the efflux inhibition (fraction of control) is -0.17 (inactive). Moreover, in [16], the differentiation response is -7.57% (inactive).
